# In all, about 69,000 compounds went through this assay and about 8,600 (12%) showed an effect of 50% or more. The full list was thinned out, with strong results kept by preference.
# System: Plasmodium berghei
# Assay: Screen against P. berghei liver stage (PbLuc), transformed with Luciferase, at 10uM
# Format: functional, HepG2
# Conditions: tested at 10 uM
row,Compound,INHIBITION [%]
1,Cc1cc(N(C)Cc2cc(C)on2)n2nc(C)c(C)c2n1,-45.4
2,CCN1CCCC12CCN(C(=O)c1nccn1C)CC2,-26.5
3,CN(C)S(=O)(=O)N1CCOCC1CC(=O)NCCOc1ccccc1 (stereo unspecified),23.5
4,CC(C)n1cc(C(=O)N2CCN(c3cccc(C(F)(F)F)c3)CC2)cn1,62.8
5,CC(C)c1cc(C(=O)N2CCCN(Cc3ccccc3)CC2)n[nH]1,48.4
6,CCOC(CC)C(=O)NCCC(=O)N1CCN(c2ncccn2)CC1 (stereo unspecified),-18.2
7,OCc1ccc(N2CCN(c3ncccn3)CC2)c(F)c1,31.3
8,O=C1CCC(c2nc(C3CCN(C(=O)C4CC4)CC3)no2)N1 (stereo unspecified),14
9,COCC(=O)N1CC(c2csc(NC(C)=O)n2)C1,2.71
10,COCCn1ccnc1CN1CCc2[nH]cnc2C1c1cnn(C)c1C (stereo unspecified),32.2
11,O=S(=O)(c1ccc(F)cc1)N1CCN(CCCn2ccnc2)CC1,-49.3
12,CN(CC1(C)COC1)C(=O)c1cc(-c2cnn(C)c2)nc2ccccc12,9.7
13,Cc1noc(CN(C)C(=O)c2n[nH]c(N)c2-c2ccccc2)n1,1.98
14,Cc1cccc(-c2noc(CN3CCC(c4ccn[nH]4)CC3)n2)c1,-39.6
15,COc1cccc(CNC(=O)N2CCN3CCNC(=O)C3C2)c1 (stereo unspecified),15.2
16,Cc1nc(C)n(CC2CCCN2CC(=O)Nc2cc(C)on2)n1 (stereo unspecified),40.2
17,CC(C)n1ncc2c1NC(=O)CSC2C(F)(F)F (stereo unspecified),-38
18,CCN(CC)C(=O)CNC(=O)c1ccc(-c2ccsc2)nc1C,34.5
19,CNc1nc(N2CCC3(CCCNC3=O)C2)nc2c1CCC2 (stereo unspecified),-7.17
20,Cn1ccc(C(=O)N2CCC(c3cc(CCO)n(C)n3)C2)n1 (stereo unspecified),-3.94
21,CC(C)C(=O)Nc1cc(C(=O)NC2CC(C)(C)NC(C)(C)C2)nn1C,44.6
22,CCOC1CC2(CCN(C(=O)COC)CC2)c2cc(F)ccc21 (stereo unspecified),19.8

row,Compound,INHIBITION [%]
1,Cc1ccc(CN(Cc2ccccn2)C(=O)CCC2CCCN(C)C2)s1 (stereo unspecified),49
2,Cc1cc(C(F)(F)F)nc(CNC(=O)CCCN2CCCCC2)n1,48
3,CCC(C)(CC(=O)O)NC(=O)Cc1ccccc1Br (stereo unspecified),-49.7
4,COc1ccc(CC2CN(C3CCSCC3)CCO2)cc1 (stereo unspecified),35.4
5,CN1C[C@H](O)[C@]2(CCN(Cc3ccc(F)c(F)c3)C2)S1(=O)=O,54
6,CC(C)N(CCNC(=O)c1n[nH]c2ccccc12)C(C)C,24.8
7,Cn1cc(C(=O)N2CC[C@@H]3[C@@H]2CCN3Cc2cccc(F)c2)cn1,43.2
8,Cc1ccc(C(=O)N2C[C@@H]3CCN(c4cccnc4)C[C@@H]3C2)cn1,19.4
9,CO[C@H]1C[C@@H](O)C12CCN(C(=O)CCCOc1ccccc1)CC2,72.3
10,Cc1ccc(C#N)c(N2CCCC(c3nccn3Cc3cscn3)C2)n1 (stereo unspecified),56.7
11,O=C(NC1CCC1)[C@H]1C[C@H]2CN(S(=O)(=O)c3ccccc3)C[C@@H]1O2,51.2
12,CC(C(=O)N1CCC(Nc2cccnn2)CC1)n1cccn1 (stereo unspecified),45.7
13,c1ccc(COC2CCN(Cc3cc4n(n3)CCCNC4)CC2)nc1,37.9
14,O=C1CCC(C(=O)NCc2nn(-c3ccccc3)c3c2CCC3)CN1 (stereo unspecified),41.9
15,Cn1ccnc1-c1nc(N2CCCCC2)ncc1-c1ccccc1F,54.8
16,COc1cccc(C(=O)N2CCc3c(nc(N)[nH]c3=O)C2)c1OC,-6.91
17,NS(=O)(=O)c1cnn(CC(=O)Nc2c(Cl)cccc2Cl)c1,42.3
18,CC(C)NC(=O)N1CCC2(CC(=O)N(c3cccc(C#N)c3)C2)C1 (stereo unspecified),66.5
19,CCc1nc2ccccc2c(=O)n1CC1(O)CCN(C(=O)C2CC2)CC1,18.3
20,CCOc1ccc(CN2CCN(CCOC)[C@@H]3CS(=O)(=O)C[C@@H]32)cc1,45.8
21,Cc1ccc(C)c(NC(=O)c2cc(S(=O)(=O)N3CCSCC3)c[nH]2)c1,32
22,O=C(c1ccco1)N1CCC2(CCC(=O)N2Cc2ccccc2)CC1,33.4

row,Compound,INHIBITION [%]
1,Cc1csc(N2CCCN(C(=O)Cn3cncn3)CC2)n1,-52.5
2,CN1CCN(C(=O)c2ccc3c(c2)[nH]c(=O)n3C2CCCC2)CC1,58.2
3,COCCNC(=O)C1CN(Cc2csc(C)n2)Cc2ccnn2C1 (stereo unspecified),62.5
4,Cc1nc(C(=O)N2CCCC(c3cccc(-n4ccnc4)n3)C2)co1 (stereo unspecified),29.6
5,Cc1nn(C)c2c(NCc3ccccc3F)nc(C3CC3)nc12,75.1
6,Cc1cccc(C)c1NC(=O)c1cccc(N(C)S(C)(=O)=O)c1C,16.1
7,Cc1cc(CNC(=O)C(c2ccc(F)cc2)N(C)C)n[nH]1 (stereo unspecified),37.3
8,c1nc(C2CCCCO2)ncc1CN1CCOCC1 (stereo unspecified),0.696
9,COc1cccc(CNC(=O)N2CCN(Cc3cc(C)on3)CC2)c1,-1.62
10,COC(=O)c1ccc(N(C(=O)c2cscn2)C(C)C)c(C)c1,27
11,CCc1noc(C2CCCCN2C(=O)c2ccn(C3CCCC3)n2)n1 (stereo unspecified),6.32
12,Cc1nc(CCNC(=O)C(N)c2c(C)n[nH]c2C)sc1C (stereo unspecified),56
13,Cc1cc2n(n1)CC(CNCc1ccc(-n3ccnc3C)nc1)CN2 (stereo unspecified),-13.575
14,CC(C)N(C)Cc1cn2c(n1)CN(C(=O)Cc1ccsc1)CC2,-9.86
15,O=C(NCc1ccc(Cl)cc1)C1CCCN(c2ccc3nncn3n2)C1 (stereo unspecified),15.7
16,CNc1nccnc1C1CN(Cc2ccc(OCC(=O)O)cc2)CCO1 (stereo unspecified),26.7
17,Cc1ccc2nc(CN(C)Cc3[nH]nc4c3CCC4)[nH]c2c1C,-59.5
18,Cn1nccc1C1CCN(CC(O)c2cccc(F)c2)CC1 (stereo unspecified),20.9
19,CCCc1nnc(N2CCN(c3cccc(C)c3C)CC2)o1,30.1
20,Nc1nccc(C2CCCCN2Cc2cccc(F)c2)n1 (stereo unspecified),52
21,CCN(Cc1noc(CC(C)C)n1)Cc1ncccc1C(=O)O,35.9
22,Cc1c(S(=O)(=O)N2CCOCC2)cc2c(C)cc(=O)n3c2c1CCC3,2.45

row,Compound,INHIBITION [%]
1,O=C(CCc1ccc2c(c1)CCO2)Nc1nnn[nH]1,28.6
2,CCC(CC)c1cc(CNC(=O)N2CCCC(c3ncc[nH]3)C2)on1 (stereo unspecified),-1.79
3,Cc1ccc(CCCC(=O)N2CCN(C3CCCN(C)C3)CC2)s1 (stereo unspecified),15.7
4,O=C(c1cn(-c2ccc(C(F)(F)F)cn2)nn1)N1CCCCCC1,46.1
5,Cc1ccc(CN2Cc3nnn(C)c3C(COCCN(C)C)C2)s1 (stereo unspecified),10
6,Cc1csc(N2CCCN(C(=O)Cc3ccc(C)s3)CC2)n1,69.8
7,Cc1nc(CN2C[C@@H]3CN(c4ncccn4)C[C@@H]3C2=O)cs1,-12.1
8,CN(CC(=O)NCC(F)(F)F)C(=O)c1ccc(=O)[nH]c1,-10.8
9,CCc1cnc2c(c1NCc1ccncc1)c(=O)n(C)c(=O)n2C,2.3
10,Cc1nnc(C2CCN(C(=O)c3cnc4ccccc4n3)CC2)s1,31.2
11,CN(C)C[C@H]1OC[C@@H]2CCN(C(=O)Cc3cccs3)C[C@@H]21,13.7
12,Cc1nc(CN2C(=O)COC3(CCN(Cc4ccsc4)CC3)C2C)cs1 (stereo unspecified),38.2
13,CN(Cc1ccc(F)cc1)C(=O)CN1CCCCC1Cn1cncn1 (stereo unspecified),48.4
14,O=C(CC1CCCCC1)NC1CCCCNC1=O (stereo unspecified),-65.3
15,CC(C)c1cc(C(=O)NCC2CCCN(c3ncccn3)C2)n(C)n1 (stereo unspecified),70
16,CNC(=O)[C@@H]1C[C@@H](N)CN1c1nc(N2CCCC2)nc(C)c1C,45.3
17,CC(C)c1nn(C)c(Cl)c1CNCc1ccc(N(C)C)nc1,18.85
18,COCCC(=O)N1CCC(c2nnc(-c3ccsc3)o2)CC1,0.75
19,CN(C)C(=O)Cn1c(C2CC2)c(CN2CCC(O)CC2)c2cccnc21,-8.58
20,CN(C)S(=O)(=O)N1C[C@H]2CCC[C@@]2(COCc2cccnc2)C1,-136
21,Fc1ccc2c(C3=CCN(Cc4nnc(C5CCC5)o4)CC3)c[nH]c2c1,34.6
22,CCc1nc(C)c(CNC(=O)CCCN2CCCCC2)s1,9.87

row,Compound,INHIBITION [%]
1,Cc1nc(-c2ccoc2)n(CC(=O)N(C)CC(C)C)c1C,50
2,O=C(NC1CCN(c2ncccn2)CC1)c1cc2c(cc1O)CCCC2,55
3,COc1ccccc1CN1C(=O)O[C@@H]2CN(c3nc(C)cnc3C)C[C@@H]21,20.9
4,Cc1ccccc1CN(C)CC(O)COCc1ccccc1Cl (stereo unspecified),60
5,CCOc1cncc(N2CCN(c3ccccc3O)CC2)n1,39.7
6,CCCC(=O)NCc1cc(Br)c(OC)c(OC)c1,-26.1
7,CS(=O)(=O)N1CCC2(CCCN(Cc3ccccn3)C2)C1 (stereo unspecified),-11.6
8,N#Cc1ccc(C(=O)N2CCc3c(COCC4CC4)cncc3C2)cc1,43
9,CCn1cc(NC(=O)NCCN2CCCCCC2=O)cn1,7.24
10,O=C(CCc1cc2n(n1)CCN(Cc1ccncc1)C2)N1CCCC1,33.5
11,CN1CC2(CCN(c3ncnc4c3CCNC4)CC2)OC1=O,49.5
12,COCCN1CCCC2(CCN(c3nccnc3N(C)C)C2)C1=O (stereo unspecified),-52.2
13,CS(=O)(=O)NCc1nnc2n1CCN(Cc1ccccn1)C2,36.9
14,CSCCNC(=O)c1coc(COc2ccc(F)cc2)n1,49.5
15,O=C(c1ccnnc1)N1CC[C@H]2[C@H]1CCN2S(=O)(=O)C1CC1,63.1
16,COCC1CN(C(=O)[C@H]2CCCO2)Cc2nnn(CC3CC3)c21 (stereo partly specified),-4.99
17,CN(C)C(=O)c1cc(S(=O)(=O)N2CCCC2Cn2ccnc2)cn1C (stereo unspecified),61.5
18,CN(C)CCN1C(=O)CCCC12CCCN(Cc1cccs1)C2 (stereo unspecified),-3.58
